Experimental data from PubChem BioAssay (NCATS).
Several values for one entry are separate records, joined by “and”; a condition that tells them apart may be missing. Equal values may be shown once. Records with an inconclusive call do not appear. Activity calls are given as the source filed them. Unless noted, calls follow the shape of the dose curve; as a rule, active = well fitted curve in the direction sought with a large enough effect; inconclusive = small, poorly fitted or top-dose-only effect, or another doubt; inactive = no such curve, though single readings can be large; an effect the other way counts as inactive or inconclusive.

Assays:
[1] = molecular target: Cytochrome P450 2D6 (Homo sapiens) (UniProt P10635); test: qHTS for inhibitors of CYP2D6 against the NCATS DSHEA and TCM libraries (AID 1919972); also: % is scaled to controls: 0 for no effect and ±100 for the full control effect
Procedure, shortened: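 Luminescent P450-Glo read-out of CYP2D6 turnover of a luciferin substrate after NADPH-driven reaction of 30-45 min at room temperature. Compounds were first preincubated 15 min with enzyme at titrated concentrations; quinidine was the intraplate control.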

[2] = molecular target: Cytochrome P450 2C9 (Homo sapiens) (UniProt P11712); test: qHTS for inhibitors of CYP2C9 against the NCATS DSHEA and TCM libraries (AID 1919973);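 also: luminogenic pro-luciferin CYP2C9 substrate turned into luciferin with NADPH regeneration; series mostly up to about 34 µM; % is scaled to controls: 0 for no effect and ±100 for the full control effect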
Procedure, shortened: (§1)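 Luminescent P450-Glo format: compounds preincubated 15 min with enzyme and luciferin substrate, reaction run 30-45 min after NADPH regeneration solution. Intraplate controls: ketoconazole for CYP3A4 and CYP2C19, sulfaphenazole for CYP2C9.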

[3] = molecular target: Cytochrome P450 2C19 (Homo sapiens) (UniProt P33261); test: qHTS for inhibitors of CYP2C19 against the NCATS DSHEA and TCM libraries (AID 1919974);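 also: luminescence from luciferin released by CYP2C19 oxidation of a pro-luciferin substrate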; also: potency is read from the fitted curve at half-maximal effect
Procedure, shortened: as §1

[4] = KB-3-1 P-gp reporter qHTS against the NCATS DSHEA and TCM libraries (AID 1919975); also: 0% is about no effect
Procedure, shortened: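 KB-3-1 parental line, 1536-well qHTS: cells seeded, ~4 h attachment, pintool compound addition, ~72 h at 37C, then CellTiter-Glo, 30 min RT, luminescence. Concentration-response format.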

[5] = qHTS Counterscreen for compound interference against the NCATS DSHEA and TCM libraries (AID 1919978); details: firefly luciferase detection reagent interference, luminescence;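 also: compounds preincubated with 1 µM D-luciferin or buffer before detection reagent; % of control where 0% means no effect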
Procedure, shortened: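 Compounds, titrated from 19.5 nM to 39.8 uM final, were pinned onto 1 uM D-luciferin or plain 100 mM potassium phosphate. After 15 min at room temperature, luciferin detection reagent was added for 30 min before the luminescence read.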

[6] = Dual reporter qHTS for agonist of Pregnane X Receptor (hPXR) against the NCATS DSHEA and TCM libraries: Fluorescence readout (AID 1920058); also: 0% is about no effect
Procedure, shortened: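 hPXR-Luc HepG2 cells, 2000/well in charcoal-stripped serum, attached 5 h, dosed for ~24 h at 37 °C. Fluorescence read is CellTiter-Fluor viability (Ex/Em 405/540 nm); rifampicin positive, tetraoctyl ammonium bromide (92 µM) cytotoxicity controls.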

[7] = molecular target: Nuclear receptor subfamily 1 group I member 2 (Homo sapiens) (UniProt O75469); test: Dual reporter qHTS for agonist of Pregnane X Receptor (hPXR) against the NCATS DSHEA and TCM libraries: Luminescence readout (AID 1920059); also: 0% is about no effect
Procedure, shortened: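 hPXR-LucHepG2 cells in phenol red-free DMEM with 5% charcoal-stripped FBS, 2000 cells/well, attached 5 h, then exposed 24 h at 37C to compounds; rifampicin as positive agonist control (2.8 nM–92 uM). Luciferase luminescence read.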

[8] = molecular target: Nuclear receptor subfamily 1 group I member 2 (Homo sapiens) (UniProt O75469); test: Dual reporter qHTS for antagonist of Pregnane X Receptor (hPXR) against the NCATS DSHEA and TCM libraries: Luminescence Readout (AID 1920060);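 also: HepG2 cells carrying hPXR luciferase reporter stimulated with rifampicin at 2 µM; 0% is about no effect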
Procedure, shortened: (§2)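 HepG2 hPXR-Luc, 2000 cells/well, charcoal-stripped FBS medium; 5 h attach; RIF 2 uM final; 24 h 37C/5% CO2; CellTiter-Fluor 1 h, fluor 405/540; ONE-Glo 30 min RT, lum.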

[9] = Dual reporter qHTS for antagonist of Pregnane X Receptor (hPXR) against the NCATS DSHEA and TCM libraries: Fluorescence Readout (AID 1920061); also: 0% is about no effect
Procedure, shortened: as §2

[10] = molecular target: Peroxisome proliferator-activated receptor gamma (Homo sapiens) (UniProt P37231); test: qHTS assay for small molecule agonists of peroxisome proliferator-activated receptor gamma signaling (AID 588536; active = well fitted curve in the direction sought with a large enough effect in the signal ratio, with a control signal flat, not every such curve was filed as active; the % refers to the signal ratio;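 also: 0% = DMSO basal wells and 100% = rosiglitazone at 2 µM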)
Procedure, shortened: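 Test agents, titrated, stimulated HEK293 UAS-bla cells overnight (16 h, 37 C). Substrate CCF4 was then added for two hours at room temperature before fluorescence reading.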

[11] = molecular target: Peroxisome proliferator-activated receptor gamma (Homo sapiens) (UniProt P37231); test: qHTS assay for small molecule antagonists of peroxisome proliferator-activated receptor gamma signaling (AID 588537; active = well fitted inhibition curve with a large enough effect in the signal ratio, with a control signal flat, not every such curve was filed as active; the % refers to the signal ratio;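 also: reporter cells co-stimulated with 50 nM rosiglitazone agonist during compound treatment; % of control where 0% means no effect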)
Procedure, shortened: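 We seeded GeneBLAzer HEK293 reporter cells at 3000 per well, allowed 6-6.5 h attachment at 37 C, then co-treated with test compound titrations and 50 nM rosiglitazone overnight (16 h). Inhibition was quantified from 460/530 nm emission ratios.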

[12] = molecular target: Thyroid hormone receptor beta (Homo sapiens) (UniProt P10828); test: qHTS assay for small molecule agonists of thyroid hormone receptor beta signaling (AID 588545; calls by dose curve)
Procedure, shortened: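 Agonist-mode beta-lactamase reporter assay, HEK 293 cells, 2% charcoal/dextran FBS; cells plated 4 hrs, compound 18 hrs at 37 C, CCF4 2 hrs RT. Normalized to 10 nM T3 (100%) and DMSO (0%); Hill fit gives EC50, efficacy.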

[13] = qHTS assay for small molecule antagonists of retinoid X receptor alpha signaling (AID 588546; active = well fitted inhibition curve with a large enough effect in the signal ratio, with a control signal flat, not every such curve was filed as active; the % refers to the signal ratio;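 also: cells stimulated with 9-cis-retinoic acid as agonist; % is scaled to controls: 0 for no effect and ±100 for the full control effect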); details: HEK293T RXRa-UAS-bla, beta-lactamase ratio, antagonist mode; measured here: W530 green channel, cytotoxicity proxy
Procedure, shortened: (§3)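 Beta-lactamase reporter inhibition, read as CCF4 fluorescence ratio (ex 405, em 460/530 nm) after 2 h at RT. HEK293T UAS-bla cells, 2500/well, were stimulated with 9-cis-RA at 500 or 100 nM final alongside test compound for 18 h at 37 C.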

[14] = molecular target: Retinoic acid receptor RXR-alpha (Homo sapiens) (UniProt P19793); test: as above; details: HEK293T RXRa-UAS-bla, beta-lactamase ratio, antagonist mode
Procedure, shortened: as §3

[15] = qHTS assay for small molecule activators of the p53 signaling pathway (AID 651743; active = well fitted activation curve with a large enough effect in the signal ratio, not every such curve was filed as active; the % refers to the signal ratio; also: series mostly up to about 92 µM; % of control where 0% means no effect); details: HCT-116 p53RE-bla, beta-lactamase FRET ratio, 16 h; stronger effect = higher value
Procedure, shortened: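 Cell-based beta-lactamase reporter (p53 response elements, HCT-116 background). After a 5-hour preincubation, cells received compound for 16 hours at 37 C; substrate development ran 2 hours at room temperature.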

[16] = qHTS assay for environmental chemicals that activate the Aryl hydrocarbon Receptor (AhR) signaling pathway (AID 651777); details: 1A2-DRE human hepatoma cells, luciferase, 24 h; stronger effect = higher value; also: % of control where 0% means no effect; nearly all actives have a fitted effect of over 15% in size
Procedure, shortened: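 Luminescence (One-Glo, 30 min, room temperature) reports AhR-driven luciferase in stably transfected human hepatoma cells bearing DRE and CYP1A2 promoter. Cells (1,200/well) were treated with compound for 24 hr at 37 C in qHTS format.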

[17] = molecular target: Peroxisome proliferator-activated receptor alpha (Homo sapiens) (UniProt Q07869); test: qHTS assay for small molecule agonists of the peroxisome proliferator-activated receptor alpha (PPARalpha) signaling pathway (AID 651778); details: PathHunter PPARalpha complementation, chemiluminescence, 6 h; stronger effect = higher value; also: % of control where 0% means no effect
Procedure, shortened: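 Cells plated at 2,000/well and held overnight at 37 C, 5% CO2, then compound added by pin tool for 6 hr; after PathHunter detection reagent and 60 min at room temperature, chemiluminescence from enzyme complementation was read.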

[18] = qHTS assay for small molecule agonists of the antioxidant response element (ARE) signaling pathway measured by Nrf2-dependant transcriptional activity - cell viability counter screen (AID 720653; active = well fitted curve in the direction sought with a large enough effect in the repeat runs; an effect the other way counts as inactive or inconclusive; also: % is scaled to controls: 0 for no effect and ±100 for the full control effect); details: ARE-bla HepG2 viability, CellTiter-Glo ATP luminescence, 16 h; max response: stronger effect = lower value
Procedure, shortened: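 ARE-bla HepG2 cells (2,000/well) rested 5 hrs at 37C/5% CO2, then exposed to compounds in DMSO for 16 hrs. Viability was read in the same wells as intracellular ATP by luminescence, 30 min at room temperature after reagent addition.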

[19] = qHTS assay for cell viability of HEK293 cells (AID 743288); details: ATP luminescence (CellTiter-Glo), 18 h; max response: stronger effect = lower value; also: % is scaled to controls: 0 for no effect and ±100 for the full control effect; nearly all actives have a fitted effect of over 50% in size
Procedure, shortened: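 HEK293 parental, 2,000 cells/well; ≥5 h pre-incubation 37 C; pintool compound addition; 18 h, 37 C; CellTiter-Glo 30 min RT; luminescence read.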

[20] = qHTS assay for cell viability of the p53RE-bla HCT-116 cell line (AID 743292); also: % is scaled to controls: 0 for no effect and ±100 for the full control effect; nearly all actives have a fitted effect of over 55% in size
Procedure, shortened: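 ATP-based luminescent viability (CellTiter-Glo, 30 min RT) after 16 h compound treatment at 37 C of p53RE-bla HCT-116 cells, seeded at 4,000 cells/well and rested 5 h before dosing.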

Peroxisome proliferator-activated receptor alpha (Homo sapiens), sequence (Q07869 whole entry, looked up): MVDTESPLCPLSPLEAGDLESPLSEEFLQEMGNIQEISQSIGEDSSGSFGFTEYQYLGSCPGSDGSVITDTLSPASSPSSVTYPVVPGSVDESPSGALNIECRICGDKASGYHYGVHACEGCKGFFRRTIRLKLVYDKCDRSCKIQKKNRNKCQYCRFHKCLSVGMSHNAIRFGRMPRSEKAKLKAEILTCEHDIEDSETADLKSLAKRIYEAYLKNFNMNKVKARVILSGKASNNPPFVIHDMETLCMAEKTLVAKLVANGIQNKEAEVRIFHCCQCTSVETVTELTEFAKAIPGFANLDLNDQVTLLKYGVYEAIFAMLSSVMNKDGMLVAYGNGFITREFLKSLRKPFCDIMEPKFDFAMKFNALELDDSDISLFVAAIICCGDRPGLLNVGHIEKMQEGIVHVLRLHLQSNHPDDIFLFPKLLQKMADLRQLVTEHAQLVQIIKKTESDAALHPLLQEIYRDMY
Nuclear receptor subfamily 1 group I member 2 (Homo sapiens), sequence (O75469 whole entry, looked up): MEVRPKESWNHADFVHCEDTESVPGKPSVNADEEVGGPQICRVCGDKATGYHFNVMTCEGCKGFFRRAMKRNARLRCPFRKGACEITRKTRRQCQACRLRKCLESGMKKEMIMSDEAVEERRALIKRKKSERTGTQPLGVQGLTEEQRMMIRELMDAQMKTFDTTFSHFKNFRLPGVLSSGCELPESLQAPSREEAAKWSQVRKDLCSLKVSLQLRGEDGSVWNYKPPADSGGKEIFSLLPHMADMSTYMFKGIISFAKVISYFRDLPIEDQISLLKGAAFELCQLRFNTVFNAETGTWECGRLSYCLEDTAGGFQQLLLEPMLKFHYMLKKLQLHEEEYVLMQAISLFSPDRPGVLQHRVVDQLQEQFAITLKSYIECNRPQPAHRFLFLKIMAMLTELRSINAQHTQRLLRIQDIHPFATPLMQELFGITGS
Peroxisome proliferator-activated receptor gamma (Homo sapiens), sequence (P37231 whole entry, looked up): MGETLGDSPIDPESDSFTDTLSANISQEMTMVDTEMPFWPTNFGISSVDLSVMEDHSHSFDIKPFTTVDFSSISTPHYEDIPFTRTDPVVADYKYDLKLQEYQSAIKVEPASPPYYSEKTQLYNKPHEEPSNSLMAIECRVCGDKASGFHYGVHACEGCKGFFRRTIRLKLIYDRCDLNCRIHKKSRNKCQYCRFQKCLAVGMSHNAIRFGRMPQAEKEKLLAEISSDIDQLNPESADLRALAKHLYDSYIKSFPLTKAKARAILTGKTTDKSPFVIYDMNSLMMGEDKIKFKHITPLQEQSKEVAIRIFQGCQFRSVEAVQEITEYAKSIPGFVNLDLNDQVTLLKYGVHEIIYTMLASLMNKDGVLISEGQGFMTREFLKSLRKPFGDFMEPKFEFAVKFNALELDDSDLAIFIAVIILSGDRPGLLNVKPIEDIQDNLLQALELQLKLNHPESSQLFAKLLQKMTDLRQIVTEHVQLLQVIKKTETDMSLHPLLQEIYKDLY
Thyroid hormone receptor beta (Homo sapiens), sequence (P10828 whole entry, looked up): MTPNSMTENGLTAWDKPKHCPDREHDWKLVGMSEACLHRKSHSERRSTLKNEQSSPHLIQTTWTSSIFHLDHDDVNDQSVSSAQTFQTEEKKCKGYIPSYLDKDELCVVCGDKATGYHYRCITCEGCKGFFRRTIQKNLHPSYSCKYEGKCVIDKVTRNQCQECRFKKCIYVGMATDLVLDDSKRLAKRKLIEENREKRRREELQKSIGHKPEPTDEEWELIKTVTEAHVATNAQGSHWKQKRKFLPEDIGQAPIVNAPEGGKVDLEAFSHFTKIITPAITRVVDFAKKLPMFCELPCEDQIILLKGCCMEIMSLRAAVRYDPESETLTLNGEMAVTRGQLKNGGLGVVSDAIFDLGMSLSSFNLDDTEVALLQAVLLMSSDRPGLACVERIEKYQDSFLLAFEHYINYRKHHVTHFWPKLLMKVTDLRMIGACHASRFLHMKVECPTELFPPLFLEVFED
Cytochrome P450 2C9 (Homo sapiens), sequence (P11712 whole entry, looked up): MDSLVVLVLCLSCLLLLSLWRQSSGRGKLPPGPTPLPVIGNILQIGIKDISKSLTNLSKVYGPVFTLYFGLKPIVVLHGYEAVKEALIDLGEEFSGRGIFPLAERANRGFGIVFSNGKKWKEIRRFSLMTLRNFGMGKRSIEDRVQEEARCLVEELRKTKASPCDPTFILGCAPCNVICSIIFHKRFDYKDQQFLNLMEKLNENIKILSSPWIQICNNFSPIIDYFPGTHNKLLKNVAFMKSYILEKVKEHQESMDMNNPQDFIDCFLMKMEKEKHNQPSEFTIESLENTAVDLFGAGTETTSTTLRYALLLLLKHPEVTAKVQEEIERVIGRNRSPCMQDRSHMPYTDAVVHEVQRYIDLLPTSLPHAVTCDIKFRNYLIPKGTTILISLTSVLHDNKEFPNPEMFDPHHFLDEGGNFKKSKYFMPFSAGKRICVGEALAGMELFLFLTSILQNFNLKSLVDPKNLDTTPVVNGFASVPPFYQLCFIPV
Retinoic acid receptor RXR-alpha (Homo sapiens), sequence (P19793 whole entry, looked up): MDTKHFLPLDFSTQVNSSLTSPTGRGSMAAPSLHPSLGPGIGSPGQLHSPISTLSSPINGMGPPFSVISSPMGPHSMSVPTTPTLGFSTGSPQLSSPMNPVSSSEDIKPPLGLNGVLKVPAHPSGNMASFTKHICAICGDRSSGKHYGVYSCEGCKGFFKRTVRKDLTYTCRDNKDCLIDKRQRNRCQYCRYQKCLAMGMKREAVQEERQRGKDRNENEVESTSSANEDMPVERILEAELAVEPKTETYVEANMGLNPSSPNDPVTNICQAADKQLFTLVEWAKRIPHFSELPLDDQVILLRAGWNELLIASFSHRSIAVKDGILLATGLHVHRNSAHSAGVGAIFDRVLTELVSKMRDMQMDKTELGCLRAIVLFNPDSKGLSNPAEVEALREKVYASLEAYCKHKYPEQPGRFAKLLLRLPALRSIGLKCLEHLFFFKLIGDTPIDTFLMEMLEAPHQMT
Cytochrome P450 2C19 (Homo sapiens), sequence (P33261 whole entry, looked up): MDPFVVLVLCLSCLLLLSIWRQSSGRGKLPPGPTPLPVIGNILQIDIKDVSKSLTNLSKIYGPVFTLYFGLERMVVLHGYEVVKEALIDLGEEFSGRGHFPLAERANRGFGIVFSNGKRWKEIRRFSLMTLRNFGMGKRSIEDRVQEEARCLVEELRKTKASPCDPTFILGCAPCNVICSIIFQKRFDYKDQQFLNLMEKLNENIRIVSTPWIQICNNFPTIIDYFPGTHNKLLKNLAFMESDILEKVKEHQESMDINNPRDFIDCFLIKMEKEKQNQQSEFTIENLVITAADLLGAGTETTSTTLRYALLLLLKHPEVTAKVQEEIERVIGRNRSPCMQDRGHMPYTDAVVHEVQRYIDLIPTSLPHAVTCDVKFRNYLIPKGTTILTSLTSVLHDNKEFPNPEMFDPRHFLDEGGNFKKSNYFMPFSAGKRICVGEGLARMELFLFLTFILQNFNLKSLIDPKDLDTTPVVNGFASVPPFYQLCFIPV
Cytochrome P450 2D6 (Homo sapiens), sequence (P10635 whole entry, looked up): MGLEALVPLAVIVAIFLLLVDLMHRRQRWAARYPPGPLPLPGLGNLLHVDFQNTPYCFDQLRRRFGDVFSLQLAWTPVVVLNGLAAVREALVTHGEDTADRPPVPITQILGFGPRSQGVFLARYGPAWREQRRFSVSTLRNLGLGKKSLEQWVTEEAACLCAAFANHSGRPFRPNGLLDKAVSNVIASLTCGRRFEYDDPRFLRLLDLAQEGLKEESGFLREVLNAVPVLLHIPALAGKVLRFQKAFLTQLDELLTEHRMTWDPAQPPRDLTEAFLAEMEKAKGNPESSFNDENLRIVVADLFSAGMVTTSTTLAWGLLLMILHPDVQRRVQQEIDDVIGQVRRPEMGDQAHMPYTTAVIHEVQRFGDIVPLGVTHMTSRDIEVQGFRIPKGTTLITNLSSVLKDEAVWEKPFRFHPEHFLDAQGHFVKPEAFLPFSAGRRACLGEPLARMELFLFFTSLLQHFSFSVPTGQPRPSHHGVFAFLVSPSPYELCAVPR

CCCCC[C@H](O)CC(=O)CCc1ccc(O)c(OC)c1
active: Potency [3] 14.1 µM
inactive: outcome [1] | Potency [2] | outcome [4] | max response [5] 0.254% | outcome [6] | outcome [7] | outcome [8] | outcome [9]

CC/C=C\C/C=C\C/C=C\C/C=C\C/C=C\CCCCCC(=O)O
inactive: activity change, negative = inhibition [1] -3.67% [at 4.27 µM] | Potency [2] | Potency [3] | activity change, negative = inhibition [4] -17.1% [at 3.26 µM] | max response [5] 0.0363% | activation [6] -9.65% [at 5 µM] | activation [7] -6.56% [at 5 µM] | activity change, negative = inhibition [8] -29.3% [at 5 µM] | activity change, negative = inhibition [9] 2.07% [at 5 µM]

CC(=O)[C@H]1[C@H](C#N)C[C@H]2[C@@H]3CC=C4C[C@@H](O)CC[C@]4(C)[C@H]3CC[C@@]21C
inactive: outcome [10] | outcome [11] | outcome [12] | max response [14] -3.98% | activation [15] 0.753% and -1.56% | activation [16] -1.23% and 0.356% | max response [17] -0.257% and 0.0087% | max response [18] -9.55% and -3.25% | max response [19] -20.6% and -13.5% | Potency [20]
9.02%: max response [13]

CC(C)=CCC/C(C)=C/CC/C(C)=C/CO
-7.11%: max response [13]
inactive: outcome [10] | outcome [11] | outcome [12] | max response [14] 5.64% | activation [15] 1.11% | activation [16] 1.51% | max response [17] 2.41% | max response [18] -6.95% | max response [19] -6.29% | Potency [20]
